Test results: PubChem BioAssay
For part of these data: Results with a measured potency or affinity are listed apart. The source made the active and inactive calls.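 Rule for the calls, unless noted: active = primary screen inhibitor hit that blocks the TRPC4 channel at some tested dose, yielding a dose curve; inactive = the rest.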

Experiments:
[1] = tested on: TRPC4 beta (transient receptor potential cation channel C4), mouse; test: activators of mouse TRPC4 channel, confirmation, cell-based, Fluo4 calcium, HEK293 TRPC4beta/mu-opioid, duplicates, 10 µM (AID 2426;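 active = fluorescence ratio normalized to control raised more than 50% in primary screen plus both repeat runs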;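 for activation: percent rise of integrated ratio over buffer wells lacking compound which define 0%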); conditions: Fluo4 calcium fluorescence, at 10 µM; stronger effect = higher value
[2] = tested on: transient receptor potential cation channel C4 beta (TRPC4), mouse; test: activators of mouse TRPC4 channel, confirmation, cell-based, second round, Fluo4, HEK293 TRPC4beta/mu-opioid, 1 µM (AID 2461;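 active = primary screen active and over 50% activation in each of two duplicate runs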;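 for activation: 0% = wells without test compound as baseline of integrated fluorescence ratio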); conditions: Fluo4 calcium fluorescence, at 1 µM; stronger effect = higher value
[3] = tested on: TRPC4 (transient receptor potential cation channel C4 beta), mouse; test: positive allosteric modulators of mouse TRPC4, confirmation, cell-based, second round, Fluo-4, HEK293 TRPC4beta/mu-opioid, 1 µM (AID 2554;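 active = primary screen hit whose fluorescence ratio, in both repeats, exceeds the weak agonist control mean by 3 SD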); conditions: DAMGO EC20, Fluo-4 calcium flux, at 1 µM; stronger effect = higher value
[4] = tested on: TRPC4 beta (transient receptor potential cation channel C4), mouse; test: positive allosteric modulators of mouse TRPC4, confirmation, cell-based, Fluo-4, HEK293 TRPC4beta/mu-opioid (AID 2555;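 active = primary screen hit whose calcium fluorescence ratio, in both repeats, exceeds the weak agonist control mean by 3 SD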); conditions: DAMGO EC20, Fluo-4 calcium flux, at 10 µM; stronger effect = higher value
[5] = molecular target: Short transient receptor potential channel 4 (Mus musculus) (UniProt Q9QUQ5); test: inhibitors of mouse TRPC4 channel, confirmation, cell-based, Fluo4, HEK293 TRPC4beta/mu-opioid (AID 2636;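 active = calcium signal cut by more than 3 SD below the full-agonist control yet still positive, in both repeats and the earlier primary screen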); conditions: DAMGO, Fluo4 calcium flux, at 10 µM; stronger effect = higher value
Sequence of Short transient receptor potential channel 4 (Mus musculus) (Q9QUQ5 whole entry, looked up): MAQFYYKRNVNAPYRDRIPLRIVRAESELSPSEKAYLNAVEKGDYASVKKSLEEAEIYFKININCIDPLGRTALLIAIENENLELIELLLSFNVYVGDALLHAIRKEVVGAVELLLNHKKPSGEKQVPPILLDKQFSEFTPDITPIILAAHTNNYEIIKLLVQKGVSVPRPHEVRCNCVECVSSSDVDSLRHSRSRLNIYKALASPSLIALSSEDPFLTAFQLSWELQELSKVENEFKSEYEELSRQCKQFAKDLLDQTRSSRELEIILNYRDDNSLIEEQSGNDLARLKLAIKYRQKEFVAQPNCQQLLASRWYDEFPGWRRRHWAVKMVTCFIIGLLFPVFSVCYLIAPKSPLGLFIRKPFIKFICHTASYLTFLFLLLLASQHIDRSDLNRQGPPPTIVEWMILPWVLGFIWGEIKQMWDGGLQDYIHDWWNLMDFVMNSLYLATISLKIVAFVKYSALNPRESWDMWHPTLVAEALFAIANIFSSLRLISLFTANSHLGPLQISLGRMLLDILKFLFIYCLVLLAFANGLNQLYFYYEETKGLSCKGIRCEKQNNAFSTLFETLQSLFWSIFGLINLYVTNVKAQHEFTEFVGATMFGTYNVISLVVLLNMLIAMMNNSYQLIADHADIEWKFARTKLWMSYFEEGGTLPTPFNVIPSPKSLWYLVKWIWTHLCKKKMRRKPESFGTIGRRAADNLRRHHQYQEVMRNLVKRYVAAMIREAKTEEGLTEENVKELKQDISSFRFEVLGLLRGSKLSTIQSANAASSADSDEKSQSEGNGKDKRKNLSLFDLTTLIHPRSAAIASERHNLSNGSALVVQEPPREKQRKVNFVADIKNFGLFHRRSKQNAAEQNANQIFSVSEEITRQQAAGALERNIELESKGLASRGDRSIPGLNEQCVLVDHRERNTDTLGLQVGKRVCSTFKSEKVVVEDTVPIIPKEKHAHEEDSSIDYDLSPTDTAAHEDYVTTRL

[6] = molecular target: Short transient receptor potential channel 4 (Mus musculus) (UniProt Q9QUQ5); test: inhibitors of mouse TRPC4 channel, confirmation, cell-based, second round, Fluo4, HEK293 TRPC4beta/mu-opioid, 1 µM (AID 2637;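 active = calcium signal ratio cut to more than 3 SD under the fully stimulated control mean yet still positive, in both repeats and the primary screen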); conditions: Fluo4 calcium flux, DAMGO, at 1 µM; stronger effect = higher value
[7] = molecular target: Short transient receptor potential channel 4 (Mus musculus) (UniProt Q9QUQ5); test: mouse TRPC4 channel activators, dose response, cell-based, HEK293 TRPC4/mu-opioid, Fluo-4 calcium (AID 434937;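 active = primary screen activator hit with a dose response curve and TRPC4 channel activation at any tested dose; inactive = no activation, no dose response, or not a primary hit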)
[8] = molecular target: Short transient receptor potential channel 4 (Mus musculus) (UniProt Q9QUQ5); test: mouse TRPC4 channel inhibitors, dose response, cell-based, HEK293 TRPC4/mu-opioid, Fluo-4 calcium (AID 434942)
[9] = molecular target: Short transient receptor potential channel 6 (Mus musculus) (UniProt Q61143); test: inhibition of mouse TRPC6 channel, confirmation, selectivity assay for TRPC4 inhibitor project, cell-based, HEK293, membrane potential dye, duplicate (AID 434948;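 active = active in primary screen and both duplicates, each dropping signal beyond three positive-control SD with fluorescence still positive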); conditions: HEK293 TRPC6, membrane potential dye fluorescence, at 10 µM, stimulated with maximal-effect acetylcholine; stronger effect = higher value
Sequence of Short transient receptor potential channel 6 (Mus musculus) (Q61143 whole entry, looked up): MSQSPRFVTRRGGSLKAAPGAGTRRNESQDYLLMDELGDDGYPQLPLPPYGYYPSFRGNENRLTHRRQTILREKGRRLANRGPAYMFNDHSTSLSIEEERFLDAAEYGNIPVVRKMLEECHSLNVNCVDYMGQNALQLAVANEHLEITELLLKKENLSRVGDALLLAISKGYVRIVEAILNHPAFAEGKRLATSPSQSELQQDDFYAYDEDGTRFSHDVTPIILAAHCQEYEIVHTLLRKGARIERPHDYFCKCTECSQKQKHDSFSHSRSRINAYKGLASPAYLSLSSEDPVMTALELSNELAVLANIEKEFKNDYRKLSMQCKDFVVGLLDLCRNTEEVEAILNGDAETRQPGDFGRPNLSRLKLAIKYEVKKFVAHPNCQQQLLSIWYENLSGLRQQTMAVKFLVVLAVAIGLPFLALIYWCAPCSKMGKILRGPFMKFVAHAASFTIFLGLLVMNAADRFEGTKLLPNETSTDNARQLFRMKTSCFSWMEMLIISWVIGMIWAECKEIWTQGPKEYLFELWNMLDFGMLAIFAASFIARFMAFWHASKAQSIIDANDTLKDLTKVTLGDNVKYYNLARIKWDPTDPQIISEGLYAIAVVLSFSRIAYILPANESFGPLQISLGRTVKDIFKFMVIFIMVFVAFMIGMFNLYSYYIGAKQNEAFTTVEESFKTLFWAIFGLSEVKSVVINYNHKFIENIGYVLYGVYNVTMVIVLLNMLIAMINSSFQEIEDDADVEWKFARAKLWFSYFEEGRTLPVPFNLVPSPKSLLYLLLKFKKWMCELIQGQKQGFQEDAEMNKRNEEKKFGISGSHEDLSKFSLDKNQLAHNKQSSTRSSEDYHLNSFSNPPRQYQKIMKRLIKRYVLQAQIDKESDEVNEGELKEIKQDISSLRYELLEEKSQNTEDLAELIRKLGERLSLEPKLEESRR

[10] = molecular target: Short transient receptor potential channel 6 (Mus musculus) (UniProt Q61143); test: activation of mouse TRPC6 channel, confirmation, selectivity assay for TRPC4 activator project, cell-based, HEK293, membrane potential dye, duplicate (AID 434950;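 active = membrane potential signal rise above negative control mean plus 3 SD in both duplicates, also active in the earlier TRPC4 screen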;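 for activation: 0% = buffer only wells and 100% = acetylcholine maximal-effect wells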); conditions: HEK293 TRPC6, membrane potential fluorescence, at 10 µM; stronger effect = higher value
[11] = molecular target: Short transient receptor potential channel 6 (Mus musculus) (UniProt Q61143); test: TRPC6 potentiation by TRPC4 potentiator hits, confirmation, selectivity assay for TRPC4 potentiator project, HEK293 cells, membrane potential dye, duplicate (AID 434952;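 active = compound raising the membrane signal above positive-control mean plus 3 SD in both repeats, and a primary screen hit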); conditions: HEK293 TRPC6, membrane potential dye fluorescence, at 10 µM, maximal acetylcholine added after compound; stronger effect = higher value
[12] = molecular target: Short transient receptor potential channel 4 (Mus musculus) (UniProt Q9QUQ5); test: calcium flux activators in TRPC4/5HT1a cells, counter-screen for TRPC4 activator project, cell-based, second counter screen, HEK293 TRPC4/5HT1a, Fluo-4 (AID 434977;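 active = calcium signal rise above buffer-control mean plus 5 SD in both duplicates, and also a hit in the primary screen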;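 for activation: plate controls were assay buffer for no effect and maximal serotonin response for full effect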); conditions: Fluo-4 calcium flux, at 10 µM; stronger effect = higher value
[13] = calcium flux inhibitors in TRPC4/5HT1a cells, confirmation, counter-screen for TRPC4 inhibitor project, cell-based, second counter screen, HEK293 TRPC4/5HT1a, Fluo-4 (AID 434978;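 active = primary screen active whose calcium signal fell more than 3 SD beyond the full-serotonin control mean in both duplicate plates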;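 note: serotonin given first at submaximal then at maximal dose after compound preincubation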); conditions: Fluo-4 calcium flux, at 10 µM, serotonin added to trigger calcium flux; stronger effect = higher value
[14] = tested on: TRPC4 (mouse), co-expressed with 5HT1a in HEK293; test: calcium flux potentiators in TRPC4/5HT1a cells, confirmation, counter-screen for TRPC4 potentiator project, cell-based, second counter screen, HEK293 TRPC4/5HT1a, Fluo-4 (AID 434979;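 active = signal rise over 3 SD above mean of control wells given weak agonist, in both repeats and first screen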); conditions: Fluo-4 calcium flux, at 10 µM, serotonin added at its EC20 dose; stronger effect = higher value
[15] = calcium flux activation in mu-opioid HEK293 cells, confirmation, counter-screen for TRPC4 activator project, cell-based, HEK293 mu-opioid receptor line (AID 449723;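 active = hit in primary screen, with calcium signal over 5 SD above buffer well mean in both duplicates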;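 note: counter screen cells carry the mu-opioid receptor alone and lack TRPC4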); conditions: Fluo-4 calcium fluorescence, at 10 µM; stronger effect = higher value
[16] = calcium flux enhancement in mu-opioid HEK293 cells, confirmation, counter-screen for TRPC4 allosteric potentiator project, cell-based, HEK293 mu-opioid receptor line (AID 449724;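 active = calcium signal rise more than 3 SD above the low-dose agonist control mean, in both duplicate plates and the primary screen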); conditions: Fluo-4 calcium flux, at 10 µM, compound added before EC20 DAMGO stimulus; stronger effect = higher value
[17] = molecular target: Short transient receptor potential channel 4 (Mus musculus) (UniProt Q9QUQ5); test: TRPC4 positive allosteric modulators, dose response, cell-based, HEK293 TRPC4/mu-opioid, Fluo-4 calcium, EC20 DAMGO (AID 434941;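 active = earlier screen potentiator hit that boosts the TRPC4 ion channel at some dose, with a dose response; inactive = no potentiation, no dose response, or not a prior hit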;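 note: calcium entry triggered by an EC20 dose of DAMGO at the co-expressed mu-opioid receptor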)

CC(C)c1c(O)nc(SCCN(C)C)[nH]c1=O
active: potentiation [3] 13% | potentiation [4] 27% | potentiation [14] 57.7%
inactive: outcome [1] | outcome [2] | outcome [5] | outcome [6] | outcome [7] | outcome [8] | outcome [9] | outcome [10] | outcome [11] | outcome [12] | outcome [13] | outcome [15] | outcome [16]

CC1Cc2ccccc2N1C(=O)CSc1nc2c(c(=O)n(C)c(=O)n2C)n1Cc1ccc(F)cc1 (stereo not given)
inactive: outcome [1] | outcome [2] | outcome [5] | outcome [6] | outcome [7] | outcome [8] | outcome [9] | outcome [10] | outcome [11] | outcome [12] | outcome [13] | outcome [15] | outcome [16]
active: potentiation [3] 36% | potentiation [4] 40% | potentiation [14] 67.1%

Cc1ccccc1N1CC(O)(c2ccccc2)[N+]2=C1SCC2 (stereo not given)
active: activation [1] 73% | activation [10] 39%
inactive: outcome [2] | outcome [3] | outcome [4] | outcome [5] | outcome [6] | outcome [17] | outcome [8] | outcome [9] | outcome [11] | outcome [12] | outcome [13] | outcome [14] | outcome [15] | outcome [16]

O=C(Nc1cccc(Cl)c1)N1CCN(C/C=C/c2ccccc2)CC1
inactive: outcome [1] | outcome [2] | outcome [3] | outcome [4] | outcome [5] | outcome [6] | outcome [7] | outcome [8] | outcome [9] | outcome [10] | outcome [11] | outcome [12] | outcome [13] | outcome [15] | outcome [16]
active: potentiation [14] 19.8%

CCn1c(O)c(N=NC(=O)c2cccc(S(=O)(=O)N3CCCCC3)c2)c2ccccc21
inactive: outcome [1] | outcome [2] | outcome [3] | outcome [4] | outcome [5] | outcome [6] | outcome [7] | outcome [8] | outcome [9] | outcome [10] | outcome [11] | outcome [12] | outcome [13] | outcome [15] | outcome [16]
active: potentiation [14] 6.79%

O=c1[nH][nH]c(-c2ccccc2)c1C=Nc1ccc(Cl)cc1
inactive: outcome [1] | outcome [2] | outcome [3] | outcome [4] | outcome [5] | outcome [6] | outcome [7] | outcome [8] | outcome [9] | outcome [10] | outcome [11] | outcome [12] | outcome [13] | outcome [15] | outcome [16]
active: potentiation [14] 79.8%

Cc1cc(-c2ccc(C)c(S(=O)(=O)N3CCN(C(=O)c4ccco4)CC3)c2)on1
active: potentiation [4] 46% | potentiation [14] 54.2%
inactive: outcome [1] | outcome [2] | outcome [3] | outcome [5] | outcome [6] | outcome [7] | outcome [8] | outcome [9] | outcome [10] | outcome [11] | outcome [12] | outcome [13] | outcome [15] | outcome [16]

COC(=O)[C@@]12CCCCN1[C@H](c1ccc(-c3cccc(Cl)c3)c(OC)c1)[C@H]1C(=O)N(C)C(=O)[C@H]12
inactive: outcome [1] | outcome [2] | outcome [3] | outcome [5] | outcome [6] | outcome [7] | outcome [8] | outcome [9] | outcome [10] | outcome [11] | outcome [12] | outcome [13] | outcome [15] | outcome [16]
active: potentiation [4] 27% | potentiation [14] 52.4%

C1CCN(c2nc(N3CCCC3)nc(N3CCNCC3)n2)C1
inactive: outcome [1] | outcome [2] | outcome [3] | outcome [4] | outcome [5] | outcome [6] | outcome [7] | outcome [8] | outcome [9] | outcome [10] | outcome [11] | outcome [12] | outcome [13] | outcome [15] | outcome [16]
active: potentiation [14] 18.4%

c1ccc(-c2nc(N3CCNCC3)nc3ccccc23)cc1
active: potentiation [3] 19%
inactive: outcome [1] | outcome [2] | outcome [4] | outcome [5] | outcome [6] | outcome [7] | outcome [8] | outcome [9] | outcome [10] | outcome [11] | outcome [12] | outcome [13] | outcome [14] | outcome [15] | outcome [16]

Cc1cc(OCC(=O)NC2CCCCC2)ccc1Cl
inactive: outcome [1] | outcome [2] | outcome [3] | outcome [4] | outcome [5] | outcome [6] | outcome [7] | outcome [8] | outcome [9] | outcome [10] | outcome [11] | outcome [12] | outcome [13] | outcome [15] | outcome [16]
active: potentiation [14] 97.2%

O=C1C(Cl)=C(Nc2cccc(O)c2)C(=O)N1Cc1ccccc1
inactive: outcome [1] | outcome [2] | outcome [3] | outcome [5] | outcome [6] | outcome [7] | outcome [8] | outcome [9] | outcome [10] | outcome [11] | outcome [12] | outcome [13] | outcome [15] | outcome [16]
active: potentiation [4] 38% | potentiation [14] 20.8%

CCOc1ccc(-n2c(SCC(=O)O)nc3sc4c(c3c2=O)CCCC4)cc1
active: potentiation [14] 16.4%
inactive: outcome [1] | outcome [2] | outcome [3] | outcome [4] | outcome [5] | outcome [6] | outcome [7] | outcome [8] | outcome [9] | outcome [10] | outcome [11] | outcome [12] | outcome [13] | outcome [15] | outcome [16]

O=C(c1cccc([N+](=O)[O-])c1)N1CCCC(C(=O)N2CCCCCC2)C1 (stereo not given)
inactive: outcome [1] | outcome [2] | outcome [3] | outcome [4] | outcome [5] | outcome [6] | outcome [7] | outcome [8] | outcome [9] | outcome [10] | outcome [11] | outcome [12] | outcome [13] | outcome [14] | outcome [15] | outcome [16]

COc1ccccc1/C=C/CN1CCCC(CCC(=O)NCc2ccccc2F)C1 (stereo not given)
inactive: outcome [3] | outcome [4] | outcome [6] | outcome [17] | outcome [8] | outcome [9] | outcome [11] | outcome [13] | outcome [14] | outcome [15] | outcome [16]
active: activation [1] 98% | activation [2] 51% | inhibition [5] 53% | activation [10] 44% | activation [12] 32.5%
